GC-B act = GC-B (human) receptor activation. 370,000 compounds, 0.11% hits. P20594. AID 1920062. activation, % at 10 µM. HEK293-GC-B cells, CNP EC30, cGMP TR-FRET; 0% at EC30 CNP, 100% saturating CNP;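 active means activation at 10 µM reaching about 35% in either raw or pattern-adjusted values, limit read from the data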
FAS TE block = FAS thioesterase (human) inhibition; 360,000 compounds, 0.67% hits; recombinant FAS-TE, OMFH fluorogenic substrate, fluorescence endpoint; inhibition, % at 15 µM;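 active means compounds whose normalised, plate-corrected inhibition of enzyme fluorescence in the single-dose primary screen is 50% or more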
ADAM10 inh = inhibits human ADAM10 | recombinant ADAM10, EDANS/DABCYL FRET peptide cleavage, 3 h | inhibition, % at 7 µM | 370,000 compounds, 0.62% hits | AID 720582;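 active means inhibition above a per-campaign cutoff equal to the mean of compounds falling between control-based bounds plus 3 SD, cut at about 20% in these data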
ADAM17 inh = ADAM17 inhibition, QFRET primary screen. P78536. recombinant ADAM17, EDANS/DABCYL FRET peptide cleavage. inhibition, % at 6.95 µM. 370,000 compounds, 0.83% hits;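 active means inhibition above the mean of compounds lying between control limits plus 3 SD, set per campaign, cut at about 8.5% in these data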
NPR1 activator = GC-A (human) enzyme activation. P16066. HEK293 GC-A cells, cGMP TR-FRET, EC30 ANP; 0% at EC30 ANP, 100% saturating ANP. activation, % at 10 µM. 370,000 compounds, 0.14% hits. AID 1671463; in the data active means activation above about 40%
Target sequence (P16066 whole entry, looked up): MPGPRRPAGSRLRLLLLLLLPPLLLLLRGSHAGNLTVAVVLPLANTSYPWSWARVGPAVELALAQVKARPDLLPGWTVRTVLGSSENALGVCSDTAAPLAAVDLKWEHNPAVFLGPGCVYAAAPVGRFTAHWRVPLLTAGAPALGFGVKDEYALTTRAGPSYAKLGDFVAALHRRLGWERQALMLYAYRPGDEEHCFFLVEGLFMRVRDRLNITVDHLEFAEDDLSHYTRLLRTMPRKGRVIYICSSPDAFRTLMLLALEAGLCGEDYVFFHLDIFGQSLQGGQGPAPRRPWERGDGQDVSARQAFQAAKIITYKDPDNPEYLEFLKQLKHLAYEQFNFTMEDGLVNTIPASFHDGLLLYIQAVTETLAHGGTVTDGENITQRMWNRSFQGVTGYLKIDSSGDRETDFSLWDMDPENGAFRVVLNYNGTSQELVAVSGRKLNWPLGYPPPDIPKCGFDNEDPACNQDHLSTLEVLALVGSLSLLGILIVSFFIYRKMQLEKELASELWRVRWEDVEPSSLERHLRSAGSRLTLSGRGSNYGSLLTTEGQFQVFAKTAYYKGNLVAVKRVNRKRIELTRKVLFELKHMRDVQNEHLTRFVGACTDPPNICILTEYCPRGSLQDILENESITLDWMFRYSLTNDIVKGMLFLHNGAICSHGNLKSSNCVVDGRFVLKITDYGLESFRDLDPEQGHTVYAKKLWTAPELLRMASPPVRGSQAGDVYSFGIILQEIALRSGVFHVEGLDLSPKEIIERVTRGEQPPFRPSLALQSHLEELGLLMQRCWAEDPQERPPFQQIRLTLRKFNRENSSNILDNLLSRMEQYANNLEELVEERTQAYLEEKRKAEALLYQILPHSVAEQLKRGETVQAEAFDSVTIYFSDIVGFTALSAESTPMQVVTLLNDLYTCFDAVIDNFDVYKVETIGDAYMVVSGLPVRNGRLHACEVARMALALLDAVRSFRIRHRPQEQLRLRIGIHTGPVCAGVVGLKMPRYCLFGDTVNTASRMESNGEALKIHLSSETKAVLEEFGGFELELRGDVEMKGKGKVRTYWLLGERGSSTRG
ADAM10 confirm = human ADAM10 inhibition, confirmation; shares compounds with ADAM10 inh; ADAM10 QFRET peptide cleavage, EDANS fluorescence; inhibition, % at 6.95 µM; 2,100 compounds, 1% hits; AID 743208;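 active means inhibition above about 20% chosen separately for each screening run, limit read from the data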
ADAM17 counter = counter-screen for ADAM10 exosite inhibitors: inhibitors of human ADAM17. inhibition, % at 6.95 µM. 2,100 compounds, 0.5% hits. shares compounds with ADAM10 inh. ADAM17 QFRET peptide cleavage, EDANS fluorescence. AID 743214;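 active means mean triplicate inhibition above the solvent-only control wells' mean plus 3 SD, cut at about 12% in these data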
ADAM10 counter = inhibits human ADAM10 in ADAM17 exosite counter-screen; shares compounds with ADAM17 inh; recombinant ADAM10, EDANS/DABCYL FRET peptide cleavage, 3 h; inhibition, % at 6.95 µM; 2,900 compounds, 47% hits;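 active means mean inhibition over the triplicate runs exceeds the activity threshold set in the earlier primary screen, cut at about 20% in these data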
ADAM17 confirm = confirmation of inhibitors of human ADAM17. shares compounds with ADAM17 inh. recombinant ADAM17, EDANS/DABCYL QFRET peptide cleavage. inhibition, % at 6.95 µM. 2,900 compounds, 65% hits. AID 743257;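 active means mean inhibition across replicates above the hit cutoff set in the primary screen, cut at about 8.5% in these data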
Hits are given with their value; . = inactive; / = no result shown. A selection: hits, their analogues and other compounds. The true share with any hit is near 2%.

SMILES | GC-B act | FAS TE block | ADAM10 inh | ADAM17 inh | NPR1 activator | ADAM10 confirm | ADAM17 counter | ADAM10 counter | ADAM17 confirm
Clc1cccc(NCc2nnc(SCc3ccc(Cl)cc3Cl)o2)c1 | . | . | 30.8 | 9.3 | . | . | . | . | 14.3
C/C(=N/NC(=O)CSc1nnc(SCc2ccc(C)cc2)s1)c1cccc(O)c1 | . | / | . | . | . | / | / | / | /
CCCN1CCS(=O)(=O)N(Cc2cn(Cc3ccc(C)cc3)nn2)C(C(=O)OC)C1 (centres undefined) | . | / | . | . | . | / | / | / | /
COc1ccc(NC(=O)c2ccc3c(=O)n(-c4ccc(OC)cc4OC)c(=S)[nH]c3c2)cc1 | . | . | 24 | 9.1 | . | . | . | . | .
O=S1(=O)c2ccc(Br)cc2OC[C@@H](Cc2ccccc2)N1Cc1cn(Cc2ccc(F)cc2)nn1 | . | / | . | . | . | / | / | / | /
CC(CCc1ccc(O)cc1)NC(c1ccccc1)c1ccc(Cl)cc1 (centres undefined) | . | . | 28 | 12 | . | . | . | 29 | 24
COc1ccc(C2=Nn3c(nnc3C3CCCCC3)SC2)cc1 | . | / | . | . | . | / | / | / | /
c1coc(-c2nnc3n2N=C(c2ccc4c(c2)OCO4)CS3)c1 | . | / | . | . | . | / | / | / | /
Cc1ccc(CNC(=O)c2ccc(N3CCC4(CC3)CC(c3cccc(Br)c3)=NO4)c(NC(=O)c3ccco3)c2)cc1 | . | . | . | . | . | / | / | / | /
O=[N+]([O-])c1cc(C(F)(F)F)ccc1NCCc1c[nH]c2ccc(O)cc12 | . | . | 31 | 13 | . | . | . | 27 | 14
Cc1ccc(NC(=O)c2cccs2)cc1S(=O)(=O)Nc1cccc(Cl)c1 | . | . | 37 | 20 | . | . | . | . | .
CCCCNC(=O)O[C@H]1CC[C@@]23CCCN2C(=O)CCC[C@H]3[C@H]1CCC | . | / | . | . | . | / | / | / | /
COC(=O)[C@]12C[C@H](CC(=O)N3CCCCC3)C(=O)N(Cc3cccc4ccccc34)C1=C[C@H](COCc1ccccc1)O[C@@H]2C | . | / | . | . | . | / | / | / | /
COc1ccc(N2CC(C(=O)NCCC3=CCCCC3)CC2=O)c(OC)c1 (centres undefined) | . | . | . | . | . | / | / | / | /
CC(C)C(=O)N1CCC2(CC1)Oc1ccc(F)cc1C(=O)C21CC(c2ccc(Cl)cc2)=NO1 (centres undefined) | . | . | . | . | . | / | / | / | /
FC(F)(F)c1cccc(Cn2ccc3ccc(-c4ccc5ccn(Cc6cccc(C(F)(F)F)c6)c5c4)cc32)c1 | . | / | . | . | . | / | / | / | /
Cc1c(NC(=O)C2CCCN(S(=O)(=O)c3ccc(F)cc3)C2)c(=O)n(-c2ccccc2)n1C (centres undefined) | . | / | . | . | . | / | / | / | /
CC1CCC2(CC1)NC(=O)N(CC(=O)NCc1ccc(Cl)cc1)C2=O (centres undefined) | . | . | . | . | . | / | / | / | /
CC(C)(C)OC(=O)NCCCCCNC(=O)c1[nH]cnc1C(=O)N[C@@H](Cc1ccccc1)C(=O)OCc1ccccc1 | . | . | 23 | 11 | . | . | . | 41 | 21
COc1ccc(N(CC(=O)NCCSC2CCCCC2)S(=O)(=O)c2ccccc2)c(OC)c1 | . | . | 20.7 | 9.4 | . | . | . | . | .
CC1CCN(C2(O)C(=O)Nc3ccc(Cl)cc32)CC1 (centres undefined) | . | . | . | . | . | / | / | / | /
O=C(Oc1cccc(NC(=O)c2ccco2)c1)c1cccc(S(=O)(=O)N2CCCCC2)c1 | . | . | 21 | . | . | . | . | / | /
COc1cccc(COC(=O)C2CCN(S(=O)(=O)c3ccc(C)cc3C)CC2)c1OC | . | . | 24 | . | . | . | . | / | /
CC(C)(C)OC(=O)[C@H](Cc1ccccc1)NC(=O)c1nc[nH]c1C(=O)N1CCN(c2ccccc2)CC1 | . | . | 22 | . | . | . | . | / | /
O=C(NCCc1c[nH]c2ccccc12)OCc1cn(Cc2cc(F)cc(F)c2)nn1 | . | / | . | . | . | / | / | / | /
SMILES | GC-B act | FAS TE block | ADAM10 inh | ADAM17 inh | NPR1 activator | ADAM10 confirm | ADAM17 counter | ADAM10 counter | ADAM17 confirm
O=C(COc1ccc(S(=O)(=O)Nc2ccccc2)cc1)NCc1ccccn1 | . | . | 74 | . | . | . | . | / | /
CCCCCCCCN1C(=O)[C@@H](CC(=O)N2CCN(C(=O)c3ccco3)CC2)C[C@@]2(C(=O)OC)C1=C[C@H](COCc1ccccc1)O[C@@H]2C | . | / | . | . | . | / | / | / | /
CN(CC(=O)Nc1cccc(F)c1)C(=O)c1cccc(S(=O)(=O)N2CCN(c3ccc(F)cc3)CC2)c1 | . | . | 20.0 | 14.8 | . | . | . | 22.7 | 10.4
COc1ccc(CNC(=O)C(c2ccc(C)cc2)N(Cc2cccs2)C(=O)c2ccc3c(c2)OCCO3)cc1 (centres undefined) | . | . | 26 | . | . | . | . | / | /
O=C(COc1ccc(Cl)cc1)N1CCN(c2ccc([N+](=O)[O-])c(N3CCCCC3)c2)CC1 | . | . | 20 | 8.9 | . | . | . | 25 | 13
COc1ccc(C(=O)NCC2CCN(C(=O)C(=O)c3cc4ccccc4o3)CC2)c(OC)c1 | . | / | . | . | . | / | / | / | /
CCC/C(O)=C1\C(=O)CCCC1=NCCc1ccc(OCC)c(OCC)c1 | . | . | . | . | . | / | / | / | /
CC(C)[C@@H]1C(=O)N[C@H](Cc2cn(S(=O)(=O)c3ccccc3)c3ccccc23)C(=O)N1C | . | / | . | . | . | / | / | / | /
CN1C2CCC1/C(=C\c1ccc(F)cc1)C(=O)/C2=C/c1ccc(F)cc1 | . | . | . | . | . | / | / | / | /
O=C(c1ccc(Cl)cc1)C1C2C(=O)N(c3ccccc3)C(=O)C2C2CCCN21 (centres undefined) | . | . | . | . | . | / | / | / | /
CCN(c1ccc(NC(=O)COC(=O)/C=C/c2cccs2)cc1)C(C)C | . | . | 34 | 17 | . | . | . | 33 | 18
O=C(NCc1ccco1)C1CCCN(S(=O)(=O)c2ccccc2F)C1 (centres undefined) | . | / | . | . | . | / | / | / | /
Cc1ccc(S(=O)(=O)Nc2ccc3c(c2)C(=O)N([C@H](C)CO)C[C@H](C)[C@@H](CN(C)C(=O)NC2CCCCC2)OCCCC[C@@H](C)O3)cc1 | . | . | . | . | . | / | / | / | /
